Shown are actives, neighbours in structure and some others; about 19% of the full set was active somewhere.
HT1080-NT tox = kills 2HG-producing HT-1080-NT fibrosarcoma cells | HT-1080-NT fibrosarcoma viability, CellTiter-Glo ATP luminescence, 48 h | Potency, µM (highest dose often 46.1 µM), for the others: at the highest dose activity, negative = less viability, actives largely listed as cytotoxic | 360,000 tested, 1.6% active | AID 686970;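 note: NT is the 2HG producing partner of a matched IDH1 knockdown line; potency is the fitted concentration of half-maximal effect; 0% = DMSO-treated cells and -100% = media-only wells without cells; nearly all actives have a fitted effect of over 55% in size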
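Toxicity toward the 2HG-producing NT line was scored as %Activity, normalised to DMSO and no-cell wells, from CellTiter-Glo luminescence after 48 hours' treatment.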
IL1B secr inh = inhibitors of inflammasome signaling (IL-1 beta secretion); THP-1 LPS/ATP IL-1B secretion, AlphaLISA, 16 h; stronger effect = lower value; activity change, % at 57.5 µM; 360,000 tested, 4.7% active; in the data active = activity change below about -50%; inconclusive = mostly about -30% to -49%
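THP-1 cells pretreated 1 hr with compounds (up to 57.5 uM final), then stimulated with LPS (250 ng/mL final) plus ATP (1.25 mM final); secreted IL-1B measured by AlphaLISA after 16 hr, decreased signal indicating inhibition.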
HT1080 IDH1KD tx = HT-1080 IDH1 knockdown cell toxicity (counter line). HT-1080 IDH1 knockdown viability, ATP luminescence, 48 h. Potency, µM (top dose mostly 46.1 µM), for the others: at the highest dose activity, negative = toxicity, most hits filed as cytotoxic. 360,000 tested, 2% active;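 note: potency is the fitted concentration of half-maximal effect; 0% = DMSO wells and -100% = cell-free medium wells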
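CellTiter-Glo luminescence after 48 h compound exposure at 37 degrees C of IDH1-knockdown HT-1080 cells in 5% FBS RPMI. %Activity scaled between DMSO wells and cell-free media wells, with curves fitted and assigned curve classes.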
TDP1 cell noCPT = qHTS for Inhibitors of human tyrosyl-DNA phosphodiesterase 1 (TDP1): qHTS in cells in absence of CPT. DT40 Tdp1-/- hTDP1 cells, no CPT, ATP luminescence, 48 h. Potency, µM (series often up to 46.2 µM), inactives show top-dose activity change, negative = growth inhibition, most hits filed as inhibitors. 420,000 tested, 15% active; note: potency is the fitted concentration of half-maximal effect; nearly all actives have a fitted effect of over 55% in size
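Camptothecin absent (DMSO only). Human TDP1-complemented DT40 knockout cells, 400 cells/well, 37 °C for minimum 48 hr; ATP measured via CellTiter-Glo, 30 min dark incubation, luminescence.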
DT40 TDP1 CPT = growth inhibition of DT40 Tdp1-/-;hTDP1 cells with camptothecin (screen for TDP1 inhibitors); 420,000 tested, 12% active; Potency, µM (top dose mostly 46.2 µM), without a hit: at the top dose activity change, negative = growth inhibition, most hits filed as inhibitors; AID 686979; chicken DT40 Tdp1-/-;hTDP1 cells + 20 nM CPT, ATP luminescence, 48 h; note: potency is the fitted concentration of half-maximal effect; nearly all actives have a fitted effect of over 55% in size
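Chicken DT40 Tdp1-/- cells stably complemented with human TDP1 were seeded at 400 cells/well in medium containing 20 nM camptothecin, exposed to pin-transferred compounds, and grown at 37 °C for at least 48 hr. Viability was read as ATP luminescence.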
An asterisk follows results filed as active; ? = inconclusive; / = not tested or not shown; [ ] = another dose, or the depositor's remark. Unless noted, calls come from the whole dose curve; as a rule, active = well fitted curve in the direction sought with a large enough effect; inconclusive = small, poorly fitted or top-dose-only effect, or another doubt; inactive = no such curve, though single readings can be large; an effect the other way counts as inactive or inconclusive. Unless noted, % is set by controls: 0 for no effect and ±100 for the full control effect.

SMILES	HT1080-NT tox	IL1B secr inh	HT1080 IDH1KD tx	TDP1 cell noCPT	DT40 TDP1 CPT
CCc1cccc(C)c1Nc1c(-c2ccc(N(C)C)cc2)nc2cnccn12	/	/	/	23.1µM*	?
C(=C\c1ccnc2ccccc12)/c1ccc(N2CCOCC2)cc1	/	/	/	1.26µM*	1.78µM*
Cc1cccc(NC(=O)c2ccccc2Br)n1	1.2%	39.6	-9.1%	-23.3%	-19.6%
COc1cc(CNC(C)c2ccccc2)cc(Br)c1OCc1ccc(F)cc1 (stereo not drawn)	?	-94.2*	?	?	?
CCOC(=O)Cn1c(=N)n(CCOc2ccc3ccccc3c2)c2ccccc21	?	-4.9	?	?	17.8µM*
O=C(NC1CC1)C1CCN(c2ncnc3c2sc2cccc(F)c23)CC1	-6.3%	-17.3	-1.6%	16.4µM*	23.1µM*
COc1ccc(/C=C2\C(=O)N(c3c(Cl)cc(Cl)cc3Cl)N=C2NC(=O)c2cccc([N+](=O)[O-])c2)cc1	0.7%	-104.8*	10.3%	?	18.4µM*
Cc1c(-n2cc(C(=O)O)c(=O)c3cc(F)c(N4CCCC4)c(F)c32)c(=O)n(-c2ccccc2)n1C	-4.1%	-16.3	-5.2%	23.1µM*	16.4µM*
CCCC(=O)N1CCC1(C)C(=O)NS(=O)(=O)c1cc2c(cc1C)CCCS2(=O)=O (stereo not drawn)	24.6%	10.8	1.5%	-0.7%	-21.1%
Cc1cc(C)cc(NC(=O)COc2coc(CN3CCc4ccccc4C3)cc2=O)c1	-22.8%	8.4	-17.7%	?	?
CCOC(=O)c1ccc(NC(=O)CSC2=NN3CCCC(=O)N=C3S2)cc1	-2.8%	31.9	-11.1%	?	20.6µM*
O=C(CCc1ccccc1)NNC(=O)Nc1ccc(Br)cc1	4.1%	-8.4	1.0%	-8.9%	-23.6%
COc1cccc(-n2cc(C(=O)NCCc3ccc(C)cc3)c3ccccc3c2=O)c1	/	/	/	10.3µM*	8.2µM*
Cc1ccc(C)c(N2CCN(C(=O)c3csc4ccccc34)CC2)c1	-12.5%	?	-7.7%	?	?
CCCCCNc1nc2c(-c3ccccc3)nnn2c2ccccc12	/	/	/	-26.2%	0.4%
CC1(C)CC(=O)C2=C(C1)NC1=C(C(=O)c3ccccc31)C2c1cccnc1 (stereo not drawn)	-1.4%	8.9	-9.2%	?	?
O=C(C1CCCN1S(=O)(=O)c1ccc(Cl)c(Cl)c1)N1CCCCC1 (stereo not drawn)	9.1%	6.5	0.7%	16.4µM*	18.4µM*
COc1ccc(-c2cc(=O)n(-c3ccc([N+](=O)[O-])cc3)[nH]2)cc1	?	3.3	?	16.4µM*	?
Cc1ccc(C(O)CSc2nnc(-c3ccc4ccccc4c3)n2C)cc1 (stereo not drawn)	-1.0%	-0.1	-0.8%	?	-13.2%
COc1ccc(-c2noc(CCC(=O)NCc3ccco3)n2)cc1	10.7%	7.8	0.8%	-27.1%	-17.0%
CC(C)(C)OC(=O)NN1CC(=O)N2Cc3ccccc3C[C@@H]2C1=O	0.8%	2.7	15.5%	13.6%	-2.2%
Cc1ccc(NC(=O)c2c(NC(=O)c3ccccc3)sc3c2CCC3)cc1	/	/	/	0.8%	-6.7%
O=C1CS/C(=N\N=C\c2ccccc2Cl)N1CC1CC1	-1.1%	21.9	-2.9%	?	-17.1%
Cc1ccc(C)c(N2CCN(C(=O)C3CCN(c4nc(-c5ccc(C(C)C)cc5)no4)CC3)CC2)c1	/	/	/	10.3µM*	?
Cc1n[nH]c(=O)c2c(NC(=O)CSc3nc4ccccc4c(=O)n3CCCOC(C)C)oc(C)c12	7.9%	?	-0.1%	?	?
SMILES	HT1080-NT tox	IL1B secr inh	HT1080 IDH1KD tx	TDP1 cell noCPT	DT40 TDP1 CPT
COc1ccc(-n2nc(C(=O)Nc3cccc(C(F)(F)F)c3)c3c4ccccc4n(C)c3c2=O)cc1	/	/	/	1.5%	3.3%
Cc1cccc(N2CCN(C(=O)/C=C/c3cccs3)CC2C)c1 (stereo not drawn)	-8.6%	-11.4	-6.9%	14.6µM*	?
O=C(Nc1ccc(F)c(Cl)c1)Nc1csc2ccccc12	9.2µM*	-69.6*	6.51µM*	3.66µM*	5.17µM*
Cc1cc(C(=O)CSc2nn3c(=O)c(C(C)(C)C)nnc3s2)c(C)n1-c1ccc(F)cc1	-4.5%	8.0	5.5%	?	16.4µM*
CC(=O)c1cccc(NC(=O)CSc2nc(=O)n(Cc3ccccn3)c3c2CCC3)c1	-11.6%	?	-14.4%	?	-29.1%
COc1ccc(C(=O)Nc2ccc3c(c2)C(=O)c2ccccc2C3=O)cc1OC	-2.9%	10.7	11.6%	?	10.3µM*
CN1C(=O)C(C)(C)c2cc(S(=O)(=O)N3CCN(c4ccc(F)cc4)CC3)ccc21	-1.4%	33.5	-2.2%	-12.3%	?
CN(Cc1ccccc1)C(=O)c1[nH]cnc1C(=O)NCCCCCNC(=O)OC(C)(C)C	-2.9%	-2.9	-1.0%	18.4µM*	?
COc1ccccc1C(CCNS(=O)(=O)c1ccc(C)cc1)c1ccco1 (stereo not drawn)	-5.6%	-4.5	1.0%	?	?
Cc1nn(-c2ccccc2)c(N)c1N=Nc1ccc(Cl)cc1	?	-76.1*	?	?	?
COCCCNC(=O)C1CCN(S(=O)(=O)c2ccc3nc4c(c(C(=O)O)c3c2)CCCCC4)CC1	18.7%	41.3	9.6%	32.2%	4.7%
CCCCn1c(N)c(N(CC(C)C)C(=O)C2CCCN(C(=O)c3ccc(Cl)cc3)C2)c(=O)[nH]c1=O (stereo not drawn)	12.6%	-0.3	12.6%	-25.2%	-16.4%
COC(=O)c1ccc(/C=C2/SC(=S)N(CCCC(=O)Nc3ccc(O)cc3)C2=O)cc1	-9.3%	?	-7.1%	13µM*	?
CCOc1ccccc1N1CCN(C(=O)c2cc(-c3cc(OC)ccc3OC)nc3ccccc23)CC1	-18.8%	?	?	13µM*	23.1µM*
CCCCOc1ncnc2c1[nH]c1ccc(OCC)cc12	?	23.1	22.4%	-17.8%	-17.6%
COCCn1ccc2c(OCC(=O)Nc3cccc(C(F)(F)F)c3)cccc2c1=O	/	/	/	23.1µM*	?
CCNC(=O)c1ccccc1NC(=O)c1cccc(S(=O)(=O)N2CCC(C)CC2)c1	-1.4%	-4.0	-17.3%	14.6µM*	?
O=C(NC(Cc1ccccc1)C(=O)NCCc1ccccn1)c1ccccc1 (stereo not drawn)	0.8%	14.5	5.6%	-23.3%	-1.2%
